# Results from PubChem BioAssay.
# Values without a mark were called inactive. Entries that show only a call come without a potency. For some assays here: Potency and affinity values are given separately. The source made the active and inactive calls. Unless noted, how the calls were made is not given here.
# How the values were obtained:
# [1] = antimalarial activity against Dd2 strain (AID 2302;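 active means growth inhibition above 50% at the single 2 µM test dose, taken to imply half-maximal potency below 2 µM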); conditions: P. falciparum Dd2 in RBCs, LDH growth readout, 72 h; at 2 µM; hits give high values
# [2] = human hepatoma cell viability loss – ATP luminescence, cytotoxicity control for P. falciparum antimalarial project, primary screen (AID 2303;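 active means inhibition above 50%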); conditions: HepG2 viability, 24-48 h, at 10 µM, hits give high values
# [3] = target: L-lactate dehydrogenase (Plasmodium falciparum (isolate CDC / Honduras)) (UniProt Q27743); test: PfLDH activity inhibition – cell lysate, 3D7 strain, counter-screen for P. falciparum growth inhibition project (AID 2304); conditions: P. falciparum 3D7 crude extract, LDH APAD/NBT absorbance; at 2 µM; hits give high values
# Chain of L-lactate dehydrogenase (Plasmodium falciparum (isolate CDC / Honduras)) (Q27743 whole entry, looked up): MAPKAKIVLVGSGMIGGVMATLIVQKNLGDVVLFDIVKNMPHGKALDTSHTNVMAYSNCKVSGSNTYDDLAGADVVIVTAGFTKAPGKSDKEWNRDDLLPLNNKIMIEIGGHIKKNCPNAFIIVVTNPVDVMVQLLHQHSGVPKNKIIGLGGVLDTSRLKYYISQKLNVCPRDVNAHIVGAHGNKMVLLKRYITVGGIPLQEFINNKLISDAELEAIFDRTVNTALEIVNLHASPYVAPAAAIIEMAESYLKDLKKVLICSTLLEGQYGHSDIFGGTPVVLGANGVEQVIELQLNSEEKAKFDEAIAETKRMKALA
# [4] = inhibition of 3D7 malaria parasite growth – strain 3D7 (AID 2306); conditions: P. falciparum 3D7 erythrocytic growth, LDH absorbance, 72 h; at 2 µM; hits give high values
# [5] = target: Calcium-dependent protein kinase 1 (Plasmodium falciparum (isolate 3D7)) (UniProt P62344); test: PfCDPK1 kinase inhibitors, biochemical, TCAMS library (AID 1159585; cut-off not given, nearly all actives have IC50 up to about 0.98 µM;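 further: inhibitors leave more ATP so luminescence rises with inhibition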); conditions: recombinant PfCDPK1, Kinase-Glo ATP depletion luminescence
# Chain of Calcium-dependent protein kinase 1 (Plasmodium falciparum (isolate 3D7)) (P62344 whole entry, looked up): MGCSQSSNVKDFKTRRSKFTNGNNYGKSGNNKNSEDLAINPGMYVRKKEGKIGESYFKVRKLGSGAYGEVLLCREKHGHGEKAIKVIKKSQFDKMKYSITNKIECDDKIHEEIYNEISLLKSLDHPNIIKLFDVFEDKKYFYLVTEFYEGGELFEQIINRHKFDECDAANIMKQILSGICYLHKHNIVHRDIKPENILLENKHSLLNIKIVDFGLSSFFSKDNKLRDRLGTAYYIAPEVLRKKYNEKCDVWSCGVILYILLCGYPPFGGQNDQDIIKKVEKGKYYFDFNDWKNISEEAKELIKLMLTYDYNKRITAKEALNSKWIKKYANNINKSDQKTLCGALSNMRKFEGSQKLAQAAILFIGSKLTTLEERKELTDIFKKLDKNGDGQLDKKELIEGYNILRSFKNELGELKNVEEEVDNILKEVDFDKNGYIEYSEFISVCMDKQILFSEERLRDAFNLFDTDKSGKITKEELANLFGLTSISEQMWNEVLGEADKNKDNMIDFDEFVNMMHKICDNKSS
# [6] = target: Plasmodium falciparum protein kinase 6 (PK6, PF3D7_1337100) (UniProt Q8IDW1); test: PfPK6 kinase inhibitors, biochemical, TCAMS library (AID 1159586); conditions: recombinant PfPK6, Kinase-Glo ATP depletion luminescence
# Chain of Plasmodium falciparum protein kinase 6 (PK6, PF3D7_1337100) (Q8IDW1 1-305): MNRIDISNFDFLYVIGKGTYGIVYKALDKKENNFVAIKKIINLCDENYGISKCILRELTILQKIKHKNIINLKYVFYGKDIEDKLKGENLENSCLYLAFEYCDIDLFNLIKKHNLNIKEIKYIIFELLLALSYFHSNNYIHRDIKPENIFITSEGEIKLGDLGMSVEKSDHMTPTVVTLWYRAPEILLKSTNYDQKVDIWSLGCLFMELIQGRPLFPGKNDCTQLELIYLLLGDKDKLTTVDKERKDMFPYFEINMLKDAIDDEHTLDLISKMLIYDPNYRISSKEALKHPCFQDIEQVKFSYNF
# [7] = target: Protein kinase 7 (PK7), Plasmodium falciparum 3D7 (PF3D7_0213400) (UniProt Q7YTF7); test: inhibition of Plasmodium PK7 catalytic activity – biochemical, TCAMS antimalarial set, Kinase-Glo luminescence (AID 1159587); conditions: recombinant PfPK7, Kinase-Glo ATP depletion luminescence
# Chain of Protein kinase 7 (PK7), Plasmodium falciparum 3D7 (PF3D7_0213400) (Q7YTF7 1-343): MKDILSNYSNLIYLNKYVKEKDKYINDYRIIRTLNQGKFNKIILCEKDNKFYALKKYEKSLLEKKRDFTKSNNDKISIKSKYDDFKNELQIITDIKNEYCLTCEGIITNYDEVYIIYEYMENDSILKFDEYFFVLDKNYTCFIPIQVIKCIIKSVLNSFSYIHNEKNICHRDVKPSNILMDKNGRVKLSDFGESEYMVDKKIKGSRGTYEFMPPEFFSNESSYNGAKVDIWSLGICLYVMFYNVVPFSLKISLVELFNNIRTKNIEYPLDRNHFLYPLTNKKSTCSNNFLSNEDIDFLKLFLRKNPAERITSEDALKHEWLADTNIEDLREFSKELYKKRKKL
# [8] = target: Calcium-dependent protein kinase 4 (Plasmodium falciparum (isolate 3D7)) (UniProt Q8IBS5); test: PfCDPK4 kinase inhibitors, biochemical, TCAMS library (AID 1159588; cut-off not given, nearly all actives have IC50 up to about 0.91 µM); conditions: recombinant PfCDPK4, Kinase-Glo ATP depletion luminescence
# Chain of Calcium-dependent protein kinase 4 (Plasmodium falciparum (isolate 3D7)) (Q8IBS5 whole entry, looked up): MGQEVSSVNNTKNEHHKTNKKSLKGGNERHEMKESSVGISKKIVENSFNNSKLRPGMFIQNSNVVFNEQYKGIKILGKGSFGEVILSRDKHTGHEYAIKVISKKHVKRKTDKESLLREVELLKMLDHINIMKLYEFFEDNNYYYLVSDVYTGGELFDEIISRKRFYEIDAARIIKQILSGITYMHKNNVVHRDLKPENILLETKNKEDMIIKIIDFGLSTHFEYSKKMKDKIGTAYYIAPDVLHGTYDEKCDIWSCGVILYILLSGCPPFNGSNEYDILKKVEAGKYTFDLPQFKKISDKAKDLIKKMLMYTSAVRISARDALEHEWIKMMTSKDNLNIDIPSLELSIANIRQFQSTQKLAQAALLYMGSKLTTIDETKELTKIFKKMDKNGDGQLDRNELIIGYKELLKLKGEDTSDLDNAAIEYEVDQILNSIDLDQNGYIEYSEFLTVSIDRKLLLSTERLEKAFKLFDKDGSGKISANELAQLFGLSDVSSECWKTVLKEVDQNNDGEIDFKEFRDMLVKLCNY
SMILES,growth inhibition [1],inhibition [2],inhibition [3] [%],growth inhibition [4],outcome [5],outcome [6],outcome [7],outcome [8]
COc1cc(C(=O)NC2CCN(Cc3ccccc3)CC2)ccc1-c1nc2c(Cl)cc(C(F)(F)F)cc2[nH]1,56% (active),7%,1,103% (active),inactive,inactive,inactive,inactive
CCc1cc2c(=O)c(-c3nc(C)cs3)c(N)oc2c(CN2CCCCC2)c1O,97% (active),-2%,0,99% (active),inactive,inactive,inactive,inactive
CC(C)NCc1cccc(-c2cccc(NC(=O)c3cccc(C#N)c3)c2)c1,22%,12%,-4,99% (active),inactive,inactive,inactive,inactive
Cc1cc(-c2ccc(NC(=O)Nc3ccc4nccc(N5CCN(C)CC5)c4c3)cc2C)cc(C)n1,76% (active),-2%,4,100% (active),inactive,inactive,inactive,inactive
CC(C)c1ccc(NC(=O)c2ccc(CN3CCCN(Cc4cccc(O)c4)CC3)cc2)cc1,58% (active),51% (active),-4,100% (active),inactive,inactive,inactive,inactive
CN(C)CCOc1cc(NC(=O)Nc2ccc(Oc3ccccc3)cc2)ccc1I,4%,13%,4,89% (active),inactive,inactive,inactive,inactive
COc1ccc(-n2cc(CNCCCn3ccnc3)c(-c3cccc(F)c3)n2)cc1,17%,21%,0,98% (active),inactive,inactive,inactive,inactive
CC1(C)N=C(N)N=C(N)N1OCCc1ccc2ccccc2c1,95% (active),65% (active),3,96% (active),inactive,inactive,inactive,inactive
O=C(Cn1c(=O)cnc2ccccc21)Nc1cccc(C(=O)Nc2cccc(C(F)(F)F)c2)c1,66% (active),-12%,3,90% (active),inactive,inactive,inactive,inactive
COc1ccc2ncc(C#N)c(CCN3C[C@H](CNCc4ccccc4)[C@H](O)C3)c2n1,24%,3%,4,91% (active),inactive,inactive,inactive,inactive
